Measurements published in the supplement of paper PMC8253809.
“And” between values parts separate entries of the source, which are not always exact repeats. Equal entries are not always repeated.

Assays:
Experiment in all cases: growth inhibition (% activity, log2 RLU normalised to DMSO / staurosporine); higher = more growth inhibition
Settings in all cases: 33 µM
DIPGX29 = test system: DIPGX29 (H3.3 K27M diffuse intrinsic pontine glioma line)
Method in brief: (§1)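 The growth-inhibition value comes from CellTiter-Glo luminescence, log2-transformed, normalised per plate to % activity between solvent and positive control wells, and taken as the median over replicates. Treatment of pHGG cell lines and H9-derived neural stem cells with approved drugs was at a single final concentration of about 33 μM, in triplicate, for 7 days at 37 °C, 5% CO2.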

DIPGX37 = test system: DIPGX37 (H3.3 K27M diffuse intrinsic pontine glioma line)
Method in brief: as §1

DIPGX7 = test system: DIPGX7 (H3.3 K27M diffuse intrinsic pontine glioma line)
Method in brief: as §1

DIPGX9 = test system: DIPGX9 (diffuse intrinsic pontine glioma line)
Method in brief: as §1

HGGX39 = test system: HGGX39 (paediatric high-grade glioma line)
Method in brief: as §1

HGGX6 = test system: HGGX6 (H3.3 G34R paediatric high-grade glioma line)
Method in brief: as §1

HNSC = test system: HNSC
Method in brief: as §1

SUDIPGIV = test system: SUDIPGIV (diffuse intrinsic pontine glioma line)
Method in brief: as §1

SUDIPGVI = test system: SUDIPGVI (diffuse intrinsic pontine glioma line)
Method in brief: as §1

SUDIPGXIII = test system: SUDIPGXIII (diffuse intrinsic pontine glioma line)
Method in brief: as §1

Structure (SMILES)	growth inhibition (DIPGX29)	growth inhibition (DIPGX37)	growth inhibition (DIPGX7)	growth inhibition (DIPGX9)	growth inhibition (HGGX39)	growth inhibition (HGGX6)	growth inhibition (HNSC)	growth inhibition (SUDIPGIV)	growth inhibition (SUDIPGVI)	growth inhibition (SUDIPGXIII)
N#CC(c1ccc(Cl)cc1)c1c(Cl)cc(-n2ncc(=O)[nH]c2=O)cc1Cl (stereo not given)	-3.67%	-2.44%	-2.85%	-2.54%	-2.75%	-3.94%	-1.15%	-2.27%	-3.68%	0.254%
CCOC(=O)[C@H](CCc1ccccc1)N[C@@H](C)C(=O)N1Cc2cc(OC)c(OC)cc2C[C@H]1C(=O)O	-2.18%	-2.28%	-0.52%	-1.23%	-1.86%	-4.51%	12.2%	-0.334%	-11%	1.38%
CC(CCc1ccc(O)cc1)NCC(O)c1ccc(O)cc1 (stereo not given)	-1.35%	0.666%	-1%	0.398%	3.25%	-2.19%	5.04%	2.35%	2.3%	0.356%
COc1ncnc(NS(=O)(=O)c2ccc(N)cc2)c1OC	0.769%	2.24%	1.07%	2.03%	0.995%	1.53%	-1.3%	-0.0587%	-0.393%	1.69%
CCC[C@@H]1C[C@@H](C(=O)N[C@@H]([C@H]2O[C@H](SC)[C@H](OP(=O)(O)O)[C@@H](O)[C@H]2O)[C@H](C)Cl)N(C)C1	-4.37%	-1.53%	-1.72%	-1.01%	-2.23%	-2.46%	3.42%	-1.74%	-2.75%	0.327%
OCC(O)CN1CCN(c2ccccc2)CC1 (stereo not given)	-2.77%	-0.131%	-2.09%	-1.86%	-1.17%	-1.7%	-3.11%	-1.45%	-3.65%	-0.744%
O=C1C(=O)c2ccccc2C(O)=C1C1CCC(c2ccc(Cl)cc2)CC1 (stereo not given)	1.86%	-1.09%	2.26%	2%	1.71%	0.641%	2.01%	3.44%	2.48%	1.82%
COc1ccc2[nH]cc(CCNC(C)=O)c2c1	-2.35%	-0.423%	-1.32%	-1.49%	-1.11%	-2.19%	-1.52%	-1.67%	-0.827%	-1.28%
CO[C@H]1C(=O)[C@]2(C)[C@@H](OC)C[C@H]3OC[C@@]3(OC(C)=O)[C@H]2[C@H](OC(=O)c2ccccc2)[C@]2(O)C[C@H](OC(=O)[C@H](O)[C@@H](NC(=O)OC(C)(C)C)c3ccccc3)C(C)=C1C2(C)C	6.45%	5.31%	8.93%	18.4%	26.1%	12.9%	70.7%	22.5%	3.28%	2.32%
O=C(O)C1=CO[C@@H](O[C@@H]2O[C@H](CO)[C@@H](O)[C@H](O)[C@H]2O)[C@@H]2C(CO)=CC[C@H]12	-3.84%	-2.61%	-0.0942%	-1.59%	-2.13%	-4.13%	9.11%	-1.22%	-7.67%	-1.52%
Nc1nc(F)nc2c1ncn2[C@@H]1O[C@H](COP(=O)(O)O)[C@@H](O)[C@@H]1O	16.9%	1.7%	11.8%	31.4%	8.94%	-0.81%	23.2%	9.24%	-2.06%	1.2%
CCCC(CCC)C(=O)O	-0.377% and 2.62%	2.62% and 1.47%	0.168% and 0.662%	-1.7% and -0.864%	1.15% and -1.14%	-4.05% and -2.44%	2.37% and 0.244%	1.52% and 0.0625%	0.818% and -1.61%	0.746% and 0.431%
COc1cc(C(=O)NC2CCCNC2)cc(OC)c1OC (stereo not given)	0.123%	2%	0.49%	0.203%	2.37%	-3.35%	6.28%	1.23%	0.918%	-1.95%
Nc1nc(N)nc(-c2cc(Cl)ccc2Cl)n1	-2.22%	-3.47%	-1.19%	-0.993%	-0.32%	0.13%	-4.65%	-1.63%	-0.709%	-0.715%
CN(C)c1ccc(O)c2c1C[C@H]1C[C@H]3[C@H](N(C)C)C(=O)C(C(N)=O)=C(O)[C@@]3(O)C(=O)C1=C2O	-4.52%	-0.19%	0.692%	-1.39%	3.12%	-2.93%	5.14%	2.56%	-1.8%	1.96%
O=C(NC(Cc1cc(=O)[nH]c2ccccc12)C(=O)O)c1ccc(Cl)cc1 (stereo not given)	0.575%	0.0807%	-1.26%	0.987%	0.192%	0.202%	-1.11%	-0.753%	0.645%	0.24%
CC(C)CN(C[C@@H](O)[C@H](Cc1ccccc1)NC(=O)O[C@H]1CCOC1)S(=O)(=O)c1ccc(N)cc1	-0.715%	-0.112%	-0.0284%	-0.297%	-0.345%	-0.047%	-1.76%	-2.74%	-1.11%	0.567%
CCCCCCCCCCOc1cc2c(O)c(C(=O)OCC)cnc2cc1OCC	-0.3%	-1.31%	1.61%	-0.589%	1.16%	-2.39%	8.91%	1.52%	-8.46%	-1.19%
NC(=O)N/N=C/c1ccc([N+](=O)[O-])o1	0.652%	0.147%	0.615%	0.733%	1.49%	0.622%	2.46%	-1.17%	1.04%	-0.395%
O=c1c(-c2ccc(O)cc2)coc2cc(O)ccc12	-1.42%	-0.456%	-0.191%	-0.874%	1.36%	-0.307%	-2.12%	-0.853%	-1.44%	0.974%
COc1ccccc1N1CCN(CC(O)COc2cccc3ccccc23)CC1 (stereo not given)	0.825%	1.5%	3.11%	4.27%	2.32%	1.78%	0.281%	-1.37%	0.873%	-16%
